# According to a collection of fitness landscapes (doi:10.1126/science.1257360):
# Over roughly 140,000 sequences, “enrichment ratio after two sorts for PhoP signalling” has its median near 0; the highest 2% begin near 11. What follows is part of a selection rich in the highest values, with near analogues and random picks from the rest.
# B1: PhoQ; a variant is named by its letters at X, in order, P23837 (parent)
# chain: MKKLLRLFFPLSLRVRFLLATAAVVLVLSLAYGMVALIGYSVSFDKTTFRLLRGESNLFYTLAKWENNKLHVELPENIDKQSPTMTLIYDENGQLLWAQRDVPWLMKMIQPDWLKSNGFHEIEADVNDTSLLLSGDHSIQQQLQEVREDDDDAEMTHSVAVNVYPATSRMPKLTIVVVDTIPVELKSSYMVWSWFIYVLSANLLLVIPLLWVAAWWSLRPIEALAKEVRELEEHNRELLNPATTRELTSLVRNLNRLLKSERERYDKYRTTLTDLTHSLKTPLXXLQXXLRSLRSEKMSVSDAEPVMLEQISRISQQIGYYLHRASMRGGTLLSRELHPVAPLLDNLTSALNKVYQRKGVNISLDISPEISFVGEQNDFVEVMGNVLDNACKYCLEFVEISARQTDEHLYIVVEDDGPGIPLSKREVIFDRGQRVDTLRPGQGVGLAVAREITEQYEGKIVAGESMLGGARMEVIFGRQHSAPKDE
# Variants of: B1
# Assay: enrichment ratio after two sorts for PhoP signalling (ratio (wild type AVST 3.29)); higher = more functional
# Conditions: with PhoP (E. coli)
row,Variant,enrichment ratio
1,RRGY,≤ 0.25
2,FMSK,≤ 0.25
3,TTLF,4.92
4,SRLF,≤ 0.25
5,AILF,2.9
6,YTLF,6.76
7,SLLF,0.885
8,SELF,13.1
9,EQLF,≤ 0.25
10,DPLF,≤ 0.25
11,GYLF,≤ 0.25
12,GTLF,11.4
13,SQLF,12.6
14,ATLF,13.9
15,YMKT,≤ 0.25
16,QAAW,≤ 0.25
17,WQED,≤ 0.25
18,NQDM,≤ 0.25
19,IYQN,≤ 0.25
20,DQIN,≤ 0.25
21,HPPT,≤ 0.25
22,DIGD,≤ 0.25
23,SIGR,1.85
24,KYSK,≤ 0.25
25,SITR,11.4
26,SQMS,17.9

row,Variant,enrichment ratio
1,NQMS,≤ 0.25
2,SISK,12.1
3,STMK,9.3
4,EQMS,≤ 0.25
5,KYTR,≤ 0.25
6,SQMK,≤ 0.25
7,SISR,6.33
8,SIMK,28.9
9,DTPY,≤ 0.25
10,IRAT,≤ 0.25
11,KYIW,≤ 0.25
12,VAVA,≤ 0.25
13,AHMQ,≤ 0.25
14,IGMY,≤ 0.25
15,KQNT,≤ 0.25
16,QIGW,≤ 0.25
17,SQTI,13.3
18,KYTA,≤ 0.25
19,SIGD,7.24
20,KYTS,≤ 0.25
21,SIDW,≤ 0.25
22,KYLA,≤ 0.25
23,SFTI,≤ 0.25
24,SQTA,0.808
25,SITA,20
26,SIFA,≤ 0.25

row,Variant,enrichment ratio
1,SITS,11.6
2,SILA,16.9
3,AKHI,≤ 0.25
4,WPAY,≤ 0.25
5,GVTN,≤ 0.25
6,NYMC,≤ 0.25
7,ICGD,≤ 0.25
8,LGEW,≤ 0.25
9,SQAN,6.83
10,EDDL,≤ 0.25
11,SIMS,12.1
12,SSTI,13.8
13,SQTS,11.8
14,FQTS,≤ 0.25
15,SSWI,2.38
16,SIKQ,≤ 0.25
17,SIYI,≤ 0.25
18,SISA,11.9
19,KYSA,≤ 0.25
20,KYMS,≤ 0.25
21,SSLY,8.15
22,KSTS,≤ 0.25
23,DYKN,≤ 0.25
24,KNRG,≤ 0.25
25,IQKG,≤ 0.25
26,SNAN,6.54

row,Variant,enrichment ratio
1,EFAY,≤ 0.25
2,KYAK,≤ 0.25
3,SILY,≤ 0.25
4,SITI,19.7
5,WIAK,≤ 0.25
6,KYTI,≤ 0.25
7,SIWD,14
8,IQTC,≤ 0.25
9,SQTC,20.9
10,NQTC,≤ 0.25
11,KYWD,≤ 0.25
12,SPWD,≤ 0.25
13,SIAK,11.2
14,ELMG,≤ 0.25
15,HETM,≤ 0.25
16,NFED,≤ 0.25
17,DCAY,≤ 0.25
18,KYSH,≤ 0.25
19,QGAE,≤ 0.25
20,FIVP,≤ 0.25
21,FWLL,≤ 0.25
22,PSSI,≤ 0.25
23,QLYR,0.63
24,YEWP,≤ 0.25
25,IVFG,≤ 0.25
26,SPMS,≤ 0.25

row,Variant,enrichment ratio
1,SWMS,≤ 0.25
2,STMS,15.6
3,NWMF,≤ 0.25
4,AGGK,≤ 0.25
5,AGSQ,12.9
6,AGSR,≤ 0.25
7,RGSQ,≤ 0.25
8,NGSQ,≤ 0.25
9,TGSQ,25.1
10,LDTG,≤ 0.25
11,DEHI,≤ 0.25
12,FAGW,≤ 0.25
13,HEIN,≤ 0.25
14,EYTQ,≤ 0.25
15,STMN,2.85
16,AIMN,5.77
17,AQMN,38.4
18,AQKN,≤ 0.25
19,SPMN,≤ 0.25
20,SQMN,25.3
21,YRVY,≤ 0.25
22,YKWQ,≤ 0.25
23,AQQV,≤ 0.25
24,AELF,16.2
25,AELM,2.01
26,AEQN,21.7

row,Variant,enrichment ratio
1,AEGD,0.253
2,APLF,≤ 0.25
3,AEYN,≤ 0.25
4,AEEN,≤ 0.25
5,AILD,≤ 0.25
6,AEQV,12.7
7,AELD,11.4
8,AEEA,≤ 0.25
9,MEFK,1.13
10,WLKT,≤ 0.25
11,LQAS,≤ 0.25
12,AELA,18.7
13,AHLW,≤ 0.25
14,AILW,≤ 0.25
15,AELS,10.7
16,AELK,11.5
17,AEFS,19
18,AELY,9.13
19,AELW,11.4
20,AEWI,≤ 0.25
21,AEFP,≤ 0.25
22,AEFA,0.58
23,AEPA,≤ 0.25
